These results are taken from PubChem BioAssay (EPA / NIEHS).

Each structure is given as a SMILES string. Inconclusive results are not listed. Some compounds were tested as several samples or in several runs, with calls that do not always agree. Active and inactive are the calls of the source. Rule for the calls, unless noted: active = hit-call score of the fitted dose curve at least 0.9, where 1 is the maximum; inconclusive = response in the unintended direction; inactive = score below 0.9.

Experiment [1] is described as follows: BSK_4H_Eotaxin3: BioMAP Diversity Plus: 4H Assay for Eotaxin 3 Biomarker Activity (AID 2283000; active = hit-call score of the fitted dose curve at least 0.9, where 1 is the maximum; inactive = score below 0.9;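 for outcome: CCL26 protein level quantified by ELISA in parallel with SRB cytotoxicity check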). The settings on record: primary human endothelial cells (HUVEC); actives raise or lower the signal. In outline:
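Readout is Eotaxin-3 (CCL26) level by ELISA in primary human umbilical vein endothelial cells harvested 24 h after chemical exposure; activity fitted in both directions against DMSO control.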

Experiment [2] deals with human Peroxisome Proliferator-activated Receptor alpha (PPARa), PPARA (gene 5465) (UniProt Q07869). Briefly: ATG_PPARa_TRANS: Attagene TRANS-FACTORIAL HepG2 Assay for human Peroxisome Proliferator-activated Receptor alpha (PPARa) (AID 2283001).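 For AC50: potency for gain of reporter signal over DMSO so agonist or activator.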 In outline:
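Reporter transcripts from GAL4-UAS units in transfected HepG2 were quantified 24 h after dosing. Detection used reverse transcription, PCR, fluorescent primer extension and capillary electrophoresis, with DMSO as baseline.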

Read-out in experiment [3]: Intercellular Adhesion Molecule 1 (ICAM1), ICAM1 (gene 3383)
Description: BSK_3C_ICAM1: BioMAP Diversity Plus: 3C Assay for Intercellular Adhesion Molecule 1 (ICAM1) Biomarker Activity (AID 2283003; active = hit-call score of the fitted dose curve at least 0.9, where 1 is the maximum; inactive = score below 0.9). The settings on record: primary human endothelial cells (HUVEC); actives raise or lower the signal. The gist of the method:
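Human vascular endothelial primary cells, 3C conditions, 24 h treatment. ICAM-1 by ELISA.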

The target of experiment [4] is human Retinoic Acid Receptor beta (RARb), RARB (gene 5915) (UniProt P10826). Description: ATG_RARb_TRANS: Attagene TRANS-FACTORIAL HepG2 Assay for human Retinoic Acid Receptor beta (AID 2283004). The gist of the method:
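Readout is reporter mRNA induction: RNA reverse-transcribed, PCR-amplified, FAM-labelled, HpaI-cut and resolved by capillary electrophoresis. Transiently transfected HepG2 cells carrying exogenous NR–Gal4 chimeras were dosed for 24 h; activity fitted upward relative to DMSO.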

In experiment [5] the target is Retinoic acid receptor alpha (Homo sapiens) (UniProt P10276). Briefly: ATG_RARa_TRANS: Attagene TRANS-FACTORIAL HepG2 Assay for human Retinoic Acid Receptor alpha (RARa) (AID 2283005). In outline:
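Reporter transcripts, measured by RT-PCR with fluorescent labeling and capillary electrophoresis after 24 h dosing, reflect activity of an exogenous human RARa–GAL4 fusion in transiently transfected HepG2. Fitted for increase relative to DMSO.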

Experiment [6] can be described thus: BSK_3C_Proliferation: Cell Proliferation Assessment in the BioMAP Diversity Plus: 3C Assay (AID 2283006; active = hit-call score of the fitted dose curve at least 0.9, where 1 is the maximum; inactive = score below 0.9;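 for AC50: potency may reflect either rise or fall in cell number versus DMSO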). The settings on record: primary human endothelial cells (HUVEC). The gist of the method:
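Proliferation of human vascular endothelial primary cells after 48 h dosing, quantified as SRB-stained protein at 560 nm relative to DMSO.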

In experiment [7] the target is Peroxisome proliferator-activated receptor gamma (Homo sapiens) (UniProt P37231). Description: ATG_PPARg_TRANS: Attagene TRANS-FACTORIAL HepG2 Assay for human Peroxisome Proliferator-activated Receptor-gamma (PPARg) (AID 2283007). In outline:
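Endpoint reflects upward reporter mRNA change versus DMSO controls. Setup: transiently transfected HepG2, GAL4-UAS reporters driven by chimeric NR-Gal4, 24 h incubation, RT-PCR with capillary electrophoresis read-out.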

The target of experiment [8] is human Retinoic Acid Receptor gamma (RARg), RARG (gene 5916) (UniProt P13631). Briefly: ATG_RARg_TRANS: Attagene TRANS-FACTORIAL HepG2 Assay for human Retinoic Acid Receptor gamma (RARg) (AID 2283009). In outline: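 HepG2, RARg-GAL4 TRANS system, 24 h exposure; reporter mRNA by RT-PCR + CE fluorescence; increase over DMSO.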
Experiment [9] addresses human RAR-related Orphan Receptor beta (RORb), RORB (gene 6096) (UniProt Q92753). Briefly: ATG_RORb_TRANS: Attagene TRANS-FACTORIAL HepG2 Assay for human RAR-related Orphan Receptor beta (RORb) (AID 2283010). The gist of the method: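 In this TRANS-format test, human HepG2 cells express chimeric NR-Gal4 fusion proteins driving GAL4-UAS reporters. After 24 h dosing, reporter transcripts are measured by fluorescent RT-PCR/capillary electrophoresis, with DMSO as negative control.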

In experiment [10] the target is human RAR-related Orphan Receptor gamma (RORg), RORC (gene 6097) (UniProt P51449). Description: ATG_RORg_TRANS: Attagene TRANS-FACTORIAL HepG2 Assay for human RAR-related Orphan Receptor gamma (RORg) (AID 2283011). The gist of the method:
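Transient MRTU transfection of HepG2 (TRANS format, exogenous NR-Gal4 chimera). 24 h dosing. Total RNA → oligo(dT) RT → PCR → 6-FAM labelling → HpaI cut → CE. Gain vs DMSO.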

Experiment [11] has as its target Retinoic acid receptor RXR-alpha (Homo sapiens) (UniProt P19793). Description: ATG_RXRa_TRANS: Attagene TRANS-FACTORIAL HepG2 Assay for human Retinoid X Receptor alpha (RXRa) (AID 2283012). In outline: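 Cells (HepG2) carried transiently transfected GAL4-responsive reporter units. Following a 24 h chemical incubation, reporter mRNA induction was read via RT-PCR fragment analysis; DMSO served as negative control and baseline.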

Experiment [12] has as its target human Retinoid X Receptor beta (RXRb), RXRB (gene 6257) (UniProt P28702). Briefly: ATG_RXRb_TRANS: Attagene TRANS-FACTORIAL HepG2 Assay for human Retinoid X Receptor beta (RXRb) (AID 2283013). The gist of the method: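 Multiplexed TRANS reporter assay in HepG2; 24 h dosing; reporter mRNA by RT-PCR/CE fluorescence; gain-of-signal relative to DMSO.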
In experiment [13] the target is human Thyroid Receptor alpha (THRa1), THRA (gene 7067) (UniProt P10827). Description: ATG_THRa1_TRANS: Attagene TRANS-FACTORIAL HepG2 Assay for human Thyroid Receptor alpha (THRa1) (AID 2283014). In outline:
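Transient HepG2 transfection, NR-Gal4 chimera driving GAL4-UAS reporters; 24 h compound exposure; total RNA, oligo(dT) RT, PCR, fluorescent primer extension, capillary electrophoresis. Upward direction vs DMSO control.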

Read-out in experiment [14]: E-selectin (Homo sapiens) (UniProt P16581)
Description: BSK_3C_Eselectin: BioMAP Diversity Plus: 3C Assay for Eselectin Biomarker Activity (AID 2283015; active = hit-call score of the fitted dose curve at least 0.9, where 1 is the maximum; inactive = score below 0.9;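 for outcome: cell surface E-selectin protein quantified by ELISA 24 h after dosing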). As to conditions: primary human endothelial cells (HUVEC); actives raise or lower the signal. In outline:
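HUVEC, 3C stimulation; compound exposure 24 h; E-selectin by ELISA; gain- or loss-of-signal fitted bidirectionally vs DMSO baseline.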

Read-out in experiment [15]: Interleukin-1 alpha (IL1a), IL1A (gene 3552)
Briefly: BSK_BE3C_IL1a: BioMAP Diversity Plus: BE3C Assay for Interleukin-1 alpha (IL1a) Biomarker Activity (AID 2283016; active = hit-call score of the fitted dose curve at least 0.9, where 1 is the maximum; inactive = score below 0.9). The settings on record: primary human bronchial epithelial cells; actives raise or lower the signal. The gist of the method: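 Cultures of primary human bronchial epithelial cells receive test chemical. After 24 h, IL-1a is quantified by ELISA, while parallel wells are fixed in TCA and SRB-stained for total protein. Changes in either direction are fitted relative to DMSO.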

Read-out in experiment [16]: Monocyte Chemoattractant Protein-1 (MCP1), CCL2 (gene 6347)
Briefly: BSK_3C_MCP1: BioMAP Diversity Plus: 3C Assay for Monocyte Chemoattractant Protein-1 (MCP1) Biomarker Activity (AID 2283017; active = hit-call score of the fitted dose curve at least 0.9, where 1 is the maximum; inactive = score below 0.9). As to conditions: primary human endothelial cells (HUVEC); actives raise or lower the signal. In outline: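 HUVEC, 3C system; 24 h chemical exposure; MCP-1 by ELISA; bidirectional curve fit vs DMSO baseline.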

Read-out in experiment [17]: Monocyte Chemoattractant Protein-1 (MCP1), CCL2 (gene 6347)
Briefly: BSK_4H_MCP1: BioMAP Diversity Plus: 4H Assay for Monocyte Chemoattractant Protein-1 (MCP1) Biomarker Activity (AID 2283018; active = hit-call score of the fitted dose curve at least 0.9, where 1 is the maximum; inactive = score below 0.9). As to conditions: primary human endothelial cells (HUVEC); actives raise or lower the signal. In outline: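 Readout: MCP-1 ELISA on compound-treated HUVEC, sampled 24 h post-dosing. Baseline and negative control DMSO; bidirectional fit. Overt toxicity checked alongside by sulforhodamine B protein staining at time of biomarker measurement.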

Read-out in experiment [18]: Human Leukocyte Antigen - DR isotype (HLADR), HLA-DRA (gene 3122)
Briefly: BSK_3C_HLADR: BioMAP Diversity Plus: 3C Assay for Human Leukocyte Antigen - DR isotype (HLADR) Biomarker Activity (AID 2283019; active = hit-call score of the fitted dose curve at least 0.9, where 1 is the maximum; inactive = score below 0.9;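 for outcome: ELISA of cell-surface HLA-DR on HUVEC 24 h after dosing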). As to conditions: primary human endothelial cells (HUVEC); actives raise or lower the signal. In outline:
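HUVEC, 3C stimulation, 24 h post-dose; HLA-DR by ELISA; bidirectional curve fit vs DMSO baseline; gain or loss of signal scored.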

In experiment [19] the target is human Peroxisome Proliferator-activated Receptor delta (PPARd), PPARD (gene 5467) (UniProt Q03181). Briefly: ATG_PPARd_TRANS: Attagene TRANS-FACTORIAL HepG2 Assay for human Peroxisome Proliferator-activated Receptor delta (PPARd) (AID 2283002). In outline:
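Cell-based TRANS reporter: HepG2, transient MRTU transfection, 24 h exposure. Readout = reporter mRNA (RT-PCR/CE, 6-FAM). Gain-of-signal fit vs DMSO control.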

Experiment [20] has as its target Nuclear receptor subfamily 1 group I member 2 (Homo sapiens) (UniProt O75469). Description: ATG_PXR_TRANS: Attagene TRANS-FACTORIAL HepG2 Assay for human Pregnane X Receptor (PXR) (AID 2283008). In outline: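 Fluorescence intensity of FAM-labelled, HpaI-digested reporter amplicons, separated by capillary electrophoresis, quantifies induction. HepG2 cells with PXR-Gal4 trans-reporter system were exposed 24 h; DMSO defines baseline.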

Chain of human Thyroid Receptor alpha (THRa1), THRA (gene 7067) (P10827 whole entry, looked up, the tested form may be a part): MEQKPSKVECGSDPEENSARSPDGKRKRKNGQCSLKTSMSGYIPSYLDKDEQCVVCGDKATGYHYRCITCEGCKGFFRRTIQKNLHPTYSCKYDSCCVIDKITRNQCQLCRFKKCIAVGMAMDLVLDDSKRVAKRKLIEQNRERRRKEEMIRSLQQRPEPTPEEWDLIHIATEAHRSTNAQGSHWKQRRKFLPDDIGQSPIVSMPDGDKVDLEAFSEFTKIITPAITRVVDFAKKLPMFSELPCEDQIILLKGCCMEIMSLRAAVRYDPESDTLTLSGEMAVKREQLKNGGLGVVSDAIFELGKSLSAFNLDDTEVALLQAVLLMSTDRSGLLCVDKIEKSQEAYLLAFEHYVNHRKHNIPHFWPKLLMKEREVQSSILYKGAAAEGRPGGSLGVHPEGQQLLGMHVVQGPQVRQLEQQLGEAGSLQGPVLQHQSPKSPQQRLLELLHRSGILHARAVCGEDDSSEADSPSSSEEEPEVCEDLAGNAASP
Chain of Retinoic acid receptor RXR-alpha (Homo sapiens) (P19793 whole entry, looked up, the tested form may be a part): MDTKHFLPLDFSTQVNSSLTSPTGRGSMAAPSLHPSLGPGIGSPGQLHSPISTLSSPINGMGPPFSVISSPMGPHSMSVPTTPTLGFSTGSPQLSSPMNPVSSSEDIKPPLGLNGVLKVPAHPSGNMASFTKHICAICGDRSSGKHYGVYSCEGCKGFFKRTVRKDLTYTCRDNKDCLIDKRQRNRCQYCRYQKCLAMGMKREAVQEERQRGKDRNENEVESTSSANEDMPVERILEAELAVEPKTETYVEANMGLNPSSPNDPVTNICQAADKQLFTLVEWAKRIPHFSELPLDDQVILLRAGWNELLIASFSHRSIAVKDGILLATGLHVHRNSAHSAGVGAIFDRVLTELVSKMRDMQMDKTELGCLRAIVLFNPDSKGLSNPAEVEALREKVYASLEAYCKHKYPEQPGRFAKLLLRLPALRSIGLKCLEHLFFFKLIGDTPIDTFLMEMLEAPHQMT
Chain of human Peroxisome Proliferator-activated Receptor delta (PPARd), PPARD (gene 5467) (Q03181 whole entry, looked up): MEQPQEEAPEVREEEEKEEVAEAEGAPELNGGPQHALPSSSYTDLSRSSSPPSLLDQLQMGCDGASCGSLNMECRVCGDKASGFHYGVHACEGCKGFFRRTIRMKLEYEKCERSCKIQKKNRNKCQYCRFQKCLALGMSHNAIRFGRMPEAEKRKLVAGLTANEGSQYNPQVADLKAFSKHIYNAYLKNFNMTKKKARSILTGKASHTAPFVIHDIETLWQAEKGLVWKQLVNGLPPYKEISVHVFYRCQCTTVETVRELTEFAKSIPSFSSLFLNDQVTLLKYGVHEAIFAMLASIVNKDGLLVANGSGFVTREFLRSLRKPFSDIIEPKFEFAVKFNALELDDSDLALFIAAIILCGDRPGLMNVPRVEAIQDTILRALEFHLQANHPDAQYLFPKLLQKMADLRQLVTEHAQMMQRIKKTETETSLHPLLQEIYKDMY
Chain of human RAR-related Orphan Receptor gamma (RORg), RORC (gene 6097) (P51449 whole entry, looked up, the tested form may be a part): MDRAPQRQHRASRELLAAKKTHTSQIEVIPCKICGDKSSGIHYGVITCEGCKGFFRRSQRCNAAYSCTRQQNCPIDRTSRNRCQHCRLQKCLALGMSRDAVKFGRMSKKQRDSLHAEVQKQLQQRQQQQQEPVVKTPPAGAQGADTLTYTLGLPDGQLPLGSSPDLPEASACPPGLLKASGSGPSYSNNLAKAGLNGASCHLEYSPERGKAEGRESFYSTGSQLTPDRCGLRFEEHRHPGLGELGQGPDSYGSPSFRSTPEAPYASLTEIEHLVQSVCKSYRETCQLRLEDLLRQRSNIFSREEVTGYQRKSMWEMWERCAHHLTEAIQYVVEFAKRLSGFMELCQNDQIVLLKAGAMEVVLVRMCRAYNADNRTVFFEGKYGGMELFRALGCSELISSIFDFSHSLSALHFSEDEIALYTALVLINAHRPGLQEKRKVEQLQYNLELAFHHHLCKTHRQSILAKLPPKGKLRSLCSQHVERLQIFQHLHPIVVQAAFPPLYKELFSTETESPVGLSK
Chain of Nuclear receptor subfamily 1 group I member 2 (Homo sapiens) (O75469 whole entry, looked up, the tested form may be a part): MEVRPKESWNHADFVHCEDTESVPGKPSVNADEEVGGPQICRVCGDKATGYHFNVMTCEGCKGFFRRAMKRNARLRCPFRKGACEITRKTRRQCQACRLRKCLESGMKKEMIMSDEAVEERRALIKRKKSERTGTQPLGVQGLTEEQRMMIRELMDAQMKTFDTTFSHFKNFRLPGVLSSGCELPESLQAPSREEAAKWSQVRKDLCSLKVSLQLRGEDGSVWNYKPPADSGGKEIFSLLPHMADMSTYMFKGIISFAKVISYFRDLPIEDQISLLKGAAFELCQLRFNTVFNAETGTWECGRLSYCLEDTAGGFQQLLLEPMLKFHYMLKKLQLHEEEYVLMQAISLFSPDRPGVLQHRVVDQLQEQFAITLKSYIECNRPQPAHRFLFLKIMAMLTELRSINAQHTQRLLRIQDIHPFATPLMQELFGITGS
Chain of Retinoic acid receptor alpha (Homo sapiens) (P10276 whole entry, looked up, the tested form may be a part): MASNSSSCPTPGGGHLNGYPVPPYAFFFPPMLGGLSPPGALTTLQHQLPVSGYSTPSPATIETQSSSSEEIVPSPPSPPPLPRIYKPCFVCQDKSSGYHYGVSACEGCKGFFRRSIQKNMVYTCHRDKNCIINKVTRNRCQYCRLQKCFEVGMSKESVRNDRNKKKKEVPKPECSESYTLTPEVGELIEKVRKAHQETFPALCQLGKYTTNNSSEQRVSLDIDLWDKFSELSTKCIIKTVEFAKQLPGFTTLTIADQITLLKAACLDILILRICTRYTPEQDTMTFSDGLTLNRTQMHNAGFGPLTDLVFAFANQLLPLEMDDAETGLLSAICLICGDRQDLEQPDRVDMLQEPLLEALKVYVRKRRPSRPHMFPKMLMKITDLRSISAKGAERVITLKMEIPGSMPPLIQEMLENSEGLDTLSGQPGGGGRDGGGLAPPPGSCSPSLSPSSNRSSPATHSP
Chain of human Retinoid X Receptor beta (RXRb), RXRB (gene 6257) (P28702 whole entry, looked up): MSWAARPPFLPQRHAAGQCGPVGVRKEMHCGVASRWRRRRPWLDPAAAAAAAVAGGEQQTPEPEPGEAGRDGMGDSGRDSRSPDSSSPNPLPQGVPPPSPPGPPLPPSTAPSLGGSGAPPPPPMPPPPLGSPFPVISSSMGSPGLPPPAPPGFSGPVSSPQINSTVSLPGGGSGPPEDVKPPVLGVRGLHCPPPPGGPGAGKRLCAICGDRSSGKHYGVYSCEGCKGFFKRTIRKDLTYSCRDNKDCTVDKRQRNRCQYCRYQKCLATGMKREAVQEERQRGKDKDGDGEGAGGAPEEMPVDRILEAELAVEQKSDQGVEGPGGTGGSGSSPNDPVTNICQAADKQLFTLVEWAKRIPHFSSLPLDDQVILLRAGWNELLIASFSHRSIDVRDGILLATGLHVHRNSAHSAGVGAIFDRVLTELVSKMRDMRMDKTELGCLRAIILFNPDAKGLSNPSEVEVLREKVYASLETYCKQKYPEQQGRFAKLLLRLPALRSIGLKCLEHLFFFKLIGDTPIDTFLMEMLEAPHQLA
Chain of human Retinoic Acid Receptor beta (RARb), RARB (gene 5915) (P10826 whole entry, looked up, the tested form may be a part): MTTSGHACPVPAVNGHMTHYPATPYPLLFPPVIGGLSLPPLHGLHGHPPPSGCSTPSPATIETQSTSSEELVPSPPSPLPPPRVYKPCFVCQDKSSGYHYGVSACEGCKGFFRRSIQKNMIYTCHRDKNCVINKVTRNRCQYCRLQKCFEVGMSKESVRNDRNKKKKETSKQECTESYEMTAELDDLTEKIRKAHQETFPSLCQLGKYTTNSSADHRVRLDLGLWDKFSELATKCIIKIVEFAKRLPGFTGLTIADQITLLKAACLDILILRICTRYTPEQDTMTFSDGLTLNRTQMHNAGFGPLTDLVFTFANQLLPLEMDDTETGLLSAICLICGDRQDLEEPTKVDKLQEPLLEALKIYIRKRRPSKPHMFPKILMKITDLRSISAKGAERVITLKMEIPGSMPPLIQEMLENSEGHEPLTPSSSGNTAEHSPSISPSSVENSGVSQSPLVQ
Chain of E-selectin (Homo sapiens) (P16581 whole entry, looked up): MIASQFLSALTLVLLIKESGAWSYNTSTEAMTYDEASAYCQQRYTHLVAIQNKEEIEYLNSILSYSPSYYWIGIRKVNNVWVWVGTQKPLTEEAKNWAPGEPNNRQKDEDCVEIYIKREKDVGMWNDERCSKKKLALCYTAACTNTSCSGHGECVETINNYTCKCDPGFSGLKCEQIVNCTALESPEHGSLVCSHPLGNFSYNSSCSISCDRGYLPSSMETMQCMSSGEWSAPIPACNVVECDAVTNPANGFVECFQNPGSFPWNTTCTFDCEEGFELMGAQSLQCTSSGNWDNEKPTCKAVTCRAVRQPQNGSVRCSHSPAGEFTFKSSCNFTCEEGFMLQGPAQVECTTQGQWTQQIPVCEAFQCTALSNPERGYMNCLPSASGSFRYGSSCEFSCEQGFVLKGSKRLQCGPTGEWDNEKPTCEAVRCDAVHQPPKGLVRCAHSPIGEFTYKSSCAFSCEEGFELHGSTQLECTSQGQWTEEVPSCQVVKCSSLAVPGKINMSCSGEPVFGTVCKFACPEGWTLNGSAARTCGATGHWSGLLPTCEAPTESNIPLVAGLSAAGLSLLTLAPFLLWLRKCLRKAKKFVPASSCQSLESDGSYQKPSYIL
Chain of human RAR-related Orphan Receptor beta (RORb), RORB (gene 6096) (Q92753 whole entry, looked up, the tested form may be a part): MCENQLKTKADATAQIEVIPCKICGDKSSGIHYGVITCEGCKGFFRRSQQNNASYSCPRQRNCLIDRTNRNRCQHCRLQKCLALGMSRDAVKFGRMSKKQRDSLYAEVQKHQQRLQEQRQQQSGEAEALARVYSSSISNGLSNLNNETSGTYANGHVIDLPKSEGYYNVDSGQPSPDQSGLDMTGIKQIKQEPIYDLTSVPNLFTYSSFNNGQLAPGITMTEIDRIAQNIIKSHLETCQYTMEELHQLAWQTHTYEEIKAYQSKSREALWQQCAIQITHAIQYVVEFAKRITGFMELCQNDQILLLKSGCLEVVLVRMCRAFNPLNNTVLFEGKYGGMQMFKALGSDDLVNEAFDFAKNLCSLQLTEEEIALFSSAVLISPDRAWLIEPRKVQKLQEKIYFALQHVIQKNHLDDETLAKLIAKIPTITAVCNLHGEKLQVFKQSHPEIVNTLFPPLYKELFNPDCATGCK

As usually defined, the AC50 is the midpoint of the concentration-response curve, whichever way the signal moves. `CC(C)(C)C(O)C(Oc1ccc(Cl)cc1)n1cncn1` (stereo unspecified): the outcome in experiment [1], in [2], in [3], in [4], in experiment [5] and in [6] was inactive. Further, the result in experiment [7], in experiment [8], in [9], in [10], in experiment [11] and in experiment [12] was inactive. Also, the outcome in [13], in experiment [14], in experiment [15], in experiment [16], in [17] and in [18] was inactive. The half-maximal activity concentration (AC50) in [14] was 3.36 µM (active); in experiment [18] it was 5.49 µM (active).
On to `CCOc1nc(NC)nc(NC(=O)NS(=O)(=O)c2ccccc2C(=O)OC)n1`, for which the outcome in experiment [1], in experiment [2], in experiment [19], in experiment [3], in experiment [6] and in experiment [7] was inactive. Further, the result in [11], in experiment [12], in experiment [14], in experiment [15], in [16] and in [17] was inactive. For the same compound, the outcome in experiment [18] was inactive.
As for `CCC(C)Nc1c([N+](=O)[O-])cc(C(C)(C)C)cc1[N+](=O)[O-]` (stereo unspecified), the outcome in experiment [1], in experiment [2], in experiment [3], in [4], in experiment [5] and in experiment [8] was inactive. Further, the call in [9], in [12] and in experiment [15] was inactive. The AC50 in experiment [6] is 34.6 µM (active); in experiment [7] it was 36.8 µM (active); in experiment [14], 25.8 µM (active); in experiment [16], 31.3 µM (active); in [17], 20 µM (active); in experiment [18], 20 µM (active).
Take `C#CCN1C(=O)COc2cc(F)c(N3C(=O)C4=C(CCCC4)C3=O)cc21`: the result in experiment [1], in experiment [2], in experiment [3], in [4], in experiment [5] and in experiment [6] was inactive. Also, the compound was called inactive in [20], in experiment [8], in experiment [11], in [12], in [13] and in experiment [14]. Further, the outcome in experiment [15], in [16], in [17] and in [18] was inactive. For the same compound, the AC50 in [7] was 50 µM (active).
As for `CCS(=O)(=O)c1cccnc1S(=O)(=O)NC(=O)Nc1nc(OC)cc(OC)n1`, the outcome in experiment [1], in experiment [2], in experiment [19], in [3], in experiment [5] and in [6] was inactive. Moreover, the result in experiment [7], in experiment [20], in experiment [8], in [9], in experiment [10] and in [11] was inactive. Moreover, the outcome in [12], in experiment [13], in experiment [14], in [15], in experiment [16] and in experiment [17] was inactive. The outcome in experiment [18] was inactive.
Take `Oc1ccc(Cl)cc1Cc1ccccc1`: the concentration at half-maximal activity (AC50) in [1] was 34.4 µM (active) [middle of 7 runs]; in experiment [2], 53.5 µM (active); in experiment [3], 37.1 µM (active) [middle of 7 runs]; in experiment [6], 24.8 µM (active) [middle of 7 runs]; in [7] it was 8.85 µM (active) [middle of 4 runs]; in [11] it was 13.6 µM (active) [middle of 5 runs]. The AC50 in [14] is 34.7 µM (active) [middle of 6 runs]; in [15] it was 33.8 µM (active) [middle of 7 runs]; in [16], 34.8 µM (active) [middle of 7 runs]; in experiment [17], 14.5 µM (active) [middle of 5 runs]; in [18], 31.3 µM (active) [middle of 7 runs]. Also, the call in experiment [2], in experiment [19], in experiment [4], in experiment [5], in [7] and in experiment [8] was inactive. Also, the outcome in experiment [9], in experiment [11], in [12], in experiment [13] and in [17] was inactive.
